# According to ChEMBL document CHEMBL1961873, “Compounds: GSK PKIS; Assays: Nanosyn kinase panel” (2012):
# Legend:
# [1] = biological target: Ribosomal protein S6 kinase alpha-6 (Homo sapiens) (UniProt Q9UK32); details: at 1 µM;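 also: each value is a mean inhibition of RSK4 from a GSK PKIS panel screen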
# [2] = biological target: T1, Serine/threonine-protein kinase Sgk1 (Homo sapiens) (UniProt O00141); details: at 0.1 µM
# T1 sequence (whole entry): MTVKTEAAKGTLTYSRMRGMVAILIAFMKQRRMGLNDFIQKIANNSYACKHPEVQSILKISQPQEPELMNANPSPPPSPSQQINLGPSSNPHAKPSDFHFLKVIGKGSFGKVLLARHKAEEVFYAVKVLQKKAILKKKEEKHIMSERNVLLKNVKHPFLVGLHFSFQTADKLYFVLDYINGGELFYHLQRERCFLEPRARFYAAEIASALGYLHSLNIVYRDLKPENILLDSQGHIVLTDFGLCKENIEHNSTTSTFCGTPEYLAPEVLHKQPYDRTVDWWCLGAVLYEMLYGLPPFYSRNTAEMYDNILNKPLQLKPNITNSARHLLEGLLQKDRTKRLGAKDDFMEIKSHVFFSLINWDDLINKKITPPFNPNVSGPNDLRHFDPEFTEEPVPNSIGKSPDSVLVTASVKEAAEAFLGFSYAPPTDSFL
# [3] = biological target: T1, Serine/threonine-protein kinase Sgk1 (Homo sapiens); details: at 1 µM
# [4] = biological target: T2, Serine/threonine-protein kinase Sgk2 (Homo sapiens) (UniProt Q9HBY8); details: at 0.1 µM
# T2 sequence (whole entry): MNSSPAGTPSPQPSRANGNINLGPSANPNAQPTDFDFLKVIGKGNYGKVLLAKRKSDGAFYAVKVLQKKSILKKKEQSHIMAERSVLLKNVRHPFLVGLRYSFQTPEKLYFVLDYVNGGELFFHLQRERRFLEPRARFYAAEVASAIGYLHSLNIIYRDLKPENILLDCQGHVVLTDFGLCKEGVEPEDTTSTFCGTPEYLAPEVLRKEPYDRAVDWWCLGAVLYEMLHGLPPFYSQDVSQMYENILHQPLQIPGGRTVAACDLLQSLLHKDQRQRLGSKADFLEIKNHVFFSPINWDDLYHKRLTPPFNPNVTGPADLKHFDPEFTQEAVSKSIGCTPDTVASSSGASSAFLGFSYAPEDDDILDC
# [5] = biological target: T2, Serine/threonine-protein kinase Sgk2 (Homo sapiens); details: at 1 µM
# [6] = biological target: T3, Serine/threonine-protein kinase Sgk3 (Homo sapiens) (UniProt Q96BR1); details: at 0.1 µM
# T3 sequence (whole entry): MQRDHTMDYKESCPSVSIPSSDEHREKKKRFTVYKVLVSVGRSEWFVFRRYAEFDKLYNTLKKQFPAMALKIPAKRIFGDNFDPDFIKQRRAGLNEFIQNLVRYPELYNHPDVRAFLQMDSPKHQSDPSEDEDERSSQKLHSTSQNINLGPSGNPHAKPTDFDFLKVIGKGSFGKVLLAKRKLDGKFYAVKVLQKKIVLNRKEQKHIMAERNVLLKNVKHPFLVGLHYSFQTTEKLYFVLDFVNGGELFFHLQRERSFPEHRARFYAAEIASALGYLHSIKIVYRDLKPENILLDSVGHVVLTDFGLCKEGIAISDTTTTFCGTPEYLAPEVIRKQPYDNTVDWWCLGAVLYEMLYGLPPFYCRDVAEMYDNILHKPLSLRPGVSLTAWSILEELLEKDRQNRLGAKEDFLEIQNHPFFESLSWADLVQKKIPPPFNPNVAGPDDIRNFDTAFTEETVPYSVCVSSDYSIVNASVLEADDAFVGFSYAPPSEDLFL
# [7] = biological target: T3, Serine/threonine-protein kinase Sgk3 (Homo sapiens); details: at 1 µM
# [8] = biological target: 5'-AMP-activated protein kinase catalytic subunit alpha-1 (Homo sapiens) (UniProt Q13131); details: at 0.1 µM
# 5'-AMP-activated protein kinase catalytic subunit alpha-1 (Homo sapiens), sequence (Q13131 whole entry, looked up): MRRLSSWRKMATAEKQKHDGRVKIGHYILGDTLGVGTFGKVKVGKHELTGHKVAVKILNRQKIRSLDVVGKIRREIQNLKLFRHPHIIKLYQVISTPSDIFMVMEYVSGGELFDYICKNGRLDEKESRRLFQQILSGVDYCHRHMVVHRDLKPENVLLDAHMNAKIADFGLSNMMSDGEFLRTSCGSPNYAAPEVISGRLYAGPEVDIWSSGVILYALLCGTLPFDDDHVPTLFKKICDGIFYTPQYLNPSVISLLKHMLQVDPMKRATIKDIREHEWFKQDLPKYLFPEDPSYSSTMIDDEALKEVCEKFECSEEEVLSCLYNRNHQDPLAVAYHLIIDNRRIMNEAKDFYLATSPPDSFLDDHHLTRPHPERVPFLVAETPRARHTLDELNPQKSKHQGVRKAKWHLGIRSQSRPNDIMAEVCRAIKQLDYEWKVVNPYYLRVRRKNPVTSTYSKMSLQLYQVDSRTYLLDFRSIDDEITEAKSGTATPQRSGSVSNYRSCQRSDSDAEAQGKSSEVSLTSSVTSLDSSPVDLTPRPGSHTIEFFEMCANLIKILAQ
# [9] = biological target: 5'-AMP-activated protein kinase catalytic subunit alpha-1 (Homo sapiens) (UniProt Q13131); details: at 1 µM
# [10] = biological target: 5'-AMP-activated protein kinase catalytic subunit alpha-2 (Homo sapiens) (UniProt P54646); details: at 0.1 µM
# 5'-AMP-activated protein kinase catalytic subunit alpha-2 (Homo sapiens), sequence (P54646 whole entry, looked up): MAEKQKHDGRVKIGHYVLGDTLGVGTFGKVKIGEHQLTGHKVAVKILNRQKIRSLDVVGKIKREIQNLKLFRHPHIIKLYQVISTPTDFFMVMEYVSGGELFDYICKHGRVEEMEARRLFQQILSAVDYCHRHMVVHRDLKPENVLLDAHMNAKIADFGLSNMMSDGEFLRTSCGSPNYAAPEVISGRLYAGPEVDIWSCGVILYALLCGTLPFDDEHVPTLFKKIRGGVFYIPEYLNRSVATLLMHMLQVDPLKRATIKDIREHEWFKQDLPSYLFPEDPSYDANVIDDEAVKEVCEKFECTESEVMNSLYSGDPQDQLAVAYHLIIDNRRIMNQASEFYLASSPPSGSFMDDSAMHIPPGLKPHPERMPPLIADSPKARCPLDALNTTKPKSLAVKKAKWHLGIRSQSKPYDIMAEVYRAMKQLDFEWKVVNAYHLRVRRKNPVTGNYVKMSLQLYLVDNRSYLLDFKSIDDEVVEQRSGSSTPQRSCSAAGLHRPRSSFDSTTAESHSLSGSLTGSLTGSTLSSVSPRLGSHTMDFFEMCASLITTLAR
# [11] = biological target: 5'-AMP-activated protein kinase catalytic subunit alpha-2 (Homo sapiens) (UniProt P54646); details: at 1 µM
# [12] = biological target: T4, NUAK family SNF1-like kinase 1 (Homo sapiens) (UniProt O60285); details: at 0.1 µM
# T4 sequence (whole entry): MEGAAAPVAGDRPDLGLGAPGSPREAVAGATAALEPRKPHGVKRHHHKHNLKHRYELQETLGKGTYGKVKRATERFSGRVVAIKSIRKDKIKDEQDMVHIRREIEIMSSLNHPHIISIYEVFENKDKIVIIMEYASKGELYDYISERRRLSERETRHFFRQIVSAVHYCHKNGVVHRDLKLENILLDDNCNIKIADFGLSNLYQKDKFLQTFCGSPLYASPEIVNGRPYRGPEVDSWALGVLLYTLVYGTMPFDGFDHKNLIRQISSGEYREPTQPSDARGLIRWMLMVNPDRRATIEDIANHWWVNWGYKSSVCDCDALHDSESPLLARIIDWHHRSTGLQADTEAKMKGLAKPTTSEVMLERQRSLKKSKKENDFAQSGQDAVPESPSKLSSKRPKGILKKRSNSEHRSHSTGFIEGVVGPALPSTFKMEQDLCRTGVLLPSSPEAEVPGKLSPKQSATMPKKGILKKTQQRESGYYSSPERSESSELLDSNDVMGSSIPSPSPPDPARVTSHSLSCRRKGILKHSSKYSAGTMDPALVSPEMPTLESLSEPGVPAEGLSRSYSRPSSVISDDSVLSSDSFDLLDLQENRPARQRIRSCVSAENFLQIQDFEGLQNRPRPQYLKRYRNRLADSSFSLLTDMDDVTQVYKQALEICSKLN
# [13] = biological target: T5, Serine/threonine-protein kinase BRSK1 (Homo sapiens) (UniProt Q8TDC3); details: at 0.1 µM
# T5 sequence (whole entry): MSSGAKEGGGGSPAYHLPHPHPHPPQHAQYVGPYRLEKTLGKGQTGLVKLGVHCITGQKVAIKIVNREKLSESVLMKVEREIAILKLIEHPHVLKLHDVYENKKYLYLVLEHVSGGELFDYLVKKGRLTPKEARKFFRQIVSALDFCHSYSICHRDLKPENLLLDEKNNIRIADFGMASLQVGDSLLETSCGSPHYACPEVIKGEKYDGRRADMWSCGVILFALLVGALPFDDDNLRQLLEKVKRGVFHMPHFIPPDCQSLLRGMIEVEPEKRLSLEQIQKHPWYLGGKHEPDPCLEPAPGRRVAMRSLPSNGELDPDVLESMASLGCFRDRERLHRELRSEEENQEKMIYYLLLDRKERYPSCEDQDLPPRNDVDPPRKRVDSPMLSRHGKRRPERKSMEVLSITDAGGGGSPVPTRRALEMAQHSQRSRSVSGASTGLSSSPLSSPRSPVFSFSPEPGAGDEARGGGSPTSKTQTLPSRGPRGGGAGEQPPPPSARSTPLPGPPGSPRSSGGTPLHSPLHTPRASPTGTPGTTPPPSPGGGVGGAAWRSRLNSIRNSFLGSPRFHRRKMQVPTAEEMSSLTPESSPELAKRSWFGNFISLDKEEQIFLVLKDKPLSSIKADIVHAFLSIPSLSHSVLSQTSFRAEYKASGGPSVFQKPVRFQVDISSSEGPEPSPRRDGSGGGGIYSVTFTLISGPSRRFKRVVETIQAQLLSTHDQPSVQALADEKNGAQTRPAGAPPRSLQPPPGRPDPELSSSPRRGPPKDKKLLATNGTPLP
# [14] = biological target: T5, Serine/threonine-protein kinase BRSK1 (Homo sapiens); details: at 1 µM
# [15] = biological target: T6, Serine/threonine-protein kinase BRSK2 (Homo sapiens) (UniProt Q8IWQ3); details: at 0.1 µM
# T6 sequence (whole entry): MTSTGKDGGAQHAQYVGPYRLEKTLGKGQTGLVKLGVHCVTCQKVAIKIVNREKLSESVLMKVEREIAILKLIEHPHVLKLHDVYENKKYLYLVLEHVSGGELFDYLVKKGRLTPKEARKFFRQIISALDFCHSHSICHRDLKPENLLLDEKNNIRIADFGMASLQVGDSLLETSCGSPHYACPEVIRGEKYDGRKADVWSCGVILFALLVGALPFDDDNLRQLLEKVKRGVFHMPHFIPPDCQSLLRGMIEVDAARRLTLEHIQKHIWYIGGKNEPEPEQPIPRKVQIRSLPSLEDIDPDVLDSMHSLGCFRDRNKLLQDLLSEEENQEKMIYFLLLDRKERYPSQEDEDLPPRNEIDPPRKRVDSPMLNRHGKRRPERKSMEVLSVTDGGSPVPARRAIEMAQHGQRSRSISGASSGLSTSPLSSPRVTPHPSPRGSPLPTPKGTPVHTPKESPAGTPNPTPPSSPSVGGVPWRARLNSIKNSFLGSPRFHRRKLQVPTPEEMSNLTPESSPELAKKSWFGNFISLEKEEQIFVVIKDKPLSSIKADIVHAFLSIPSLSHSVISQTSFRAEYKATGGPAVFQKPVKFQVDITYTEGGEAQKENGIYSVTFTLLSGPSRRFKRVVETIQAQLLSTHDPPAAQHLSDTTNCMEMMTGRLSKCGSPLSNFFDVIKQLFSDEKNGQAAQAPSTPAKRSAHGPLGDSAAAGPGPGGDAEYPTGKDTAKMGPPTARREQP
# [16] = biological target: T6, Serine/threonine-protein kinase BRSK2 (Homo sapiens); details: at 1 µM
# [17] = biological target: Calcium/calmodulin-dependent protein kinase type 1D (Homo sapiens) (UniProt Q8IU85); details: at 0.1 µM
# Calcium/calmodulin-dependent protein kinase type 1D (Homo sapiens), sequence (Q8IU85 whole entry, looked up): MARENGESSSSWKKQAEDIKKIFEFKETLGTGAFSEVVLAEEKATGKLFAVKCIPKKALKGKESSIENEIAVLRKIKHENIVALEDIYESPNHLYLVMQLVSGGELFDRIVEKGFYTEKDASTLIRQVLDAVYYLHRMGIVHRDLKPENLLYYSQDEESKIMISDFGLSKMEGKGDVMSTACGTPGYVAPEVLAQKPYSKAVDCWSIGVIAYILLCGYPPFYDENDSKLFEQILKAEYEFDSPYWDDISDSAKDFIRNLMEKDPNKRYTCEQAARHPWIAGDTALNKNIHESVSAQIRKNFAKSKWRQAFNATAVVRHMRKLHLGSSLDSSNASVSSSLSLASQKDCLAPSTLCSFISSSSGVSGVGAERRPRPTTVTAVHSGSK
# [18] = biological target: Calcium/calmodulin-dependent protein kinase type 1D (Homo sapiens) (UniProt Q8IU85); details: at 1 µM
# [19] = biological target: Calcium/calmodulin-dependent protein kinase type II subunit alpha (Homo sapiens) (UniProt Q9UQM7); details: at 0.1 µM;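 also: reported values are averages (mean inhibition of CAMK2A)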
# Calcium/calmodulin-dependent protein kinase type II subunit alpha (Homo sapiens), sequence (Q9UQM7 whole entry): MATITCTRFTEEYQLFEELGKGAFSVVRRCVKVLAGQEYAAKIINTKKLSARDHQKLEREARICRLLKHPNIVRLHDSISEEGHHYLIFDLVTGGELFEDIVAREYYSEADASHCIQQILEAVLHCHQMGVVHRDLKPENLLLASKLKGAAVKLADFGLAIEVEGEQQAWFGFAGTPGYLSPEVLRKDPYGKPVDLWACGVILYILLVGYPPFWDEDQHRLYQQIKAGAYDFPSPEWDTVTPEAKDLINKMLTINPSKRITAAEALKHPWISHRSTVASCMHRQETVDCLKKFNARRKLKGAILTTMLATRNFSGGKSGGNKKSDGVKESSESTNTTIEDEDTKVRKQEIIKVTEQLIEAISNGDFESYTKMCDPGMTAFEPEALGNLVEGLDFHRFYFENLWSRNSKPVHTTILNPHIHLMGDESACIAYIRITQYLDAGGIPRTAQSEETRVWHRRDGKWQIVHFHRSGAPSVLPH
# [20] = biological target: T4, NUAK family SNF1-like kinase 1 (Homo sapiens); details: at 1 µM
# Ribosomal protein S6 kinase alpha-6 (Homo sapiens), sequence (Q9UK32 whole entry): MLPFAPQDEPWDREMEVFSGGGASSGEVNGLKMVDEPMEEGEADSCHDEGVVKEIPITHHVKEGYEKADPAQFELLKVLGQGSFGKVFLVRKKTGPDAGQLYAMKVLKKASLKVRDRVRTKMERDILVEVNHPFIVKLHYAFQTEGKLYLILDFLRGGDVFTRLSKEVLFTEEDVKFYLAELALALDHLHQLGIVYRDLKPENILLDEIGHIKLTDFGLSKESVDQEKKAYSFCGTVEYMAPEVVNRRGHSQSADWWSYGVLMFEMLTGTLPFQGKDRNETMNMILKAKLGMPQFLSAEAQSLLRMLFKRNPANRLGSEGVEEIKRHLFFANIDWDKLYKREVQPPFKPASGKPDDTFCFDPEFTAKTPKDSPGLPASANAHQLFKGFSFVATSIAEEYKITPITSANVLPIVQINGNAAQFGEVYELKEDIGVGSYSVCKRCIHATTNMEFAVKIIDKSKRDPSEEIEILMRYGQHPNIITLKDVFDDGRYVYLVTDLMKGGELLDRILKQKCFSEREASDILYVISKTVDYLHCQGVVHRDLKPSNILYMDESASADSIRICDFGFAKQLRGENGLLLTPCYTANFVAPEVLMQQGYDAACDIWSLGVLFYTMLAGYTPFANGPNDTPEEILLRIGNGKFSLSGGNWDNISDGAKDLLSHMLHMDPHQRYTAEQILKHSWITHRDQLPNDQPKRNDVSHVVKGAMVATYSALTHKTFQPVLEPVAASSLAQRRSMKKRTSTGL
SMILES,inhibition [1] [%],inhibition [2] [%],inhibition [3] [%],inhibition [4] [%],inhibition [5] [%],inhibition [6] [%],inhibition [7] [%],inhibition [8] [%],inhibition [9] [%],inhibition [10] [%],inhibition [11] [%],inhibition [12] [%],inhibition [13] [%],inhibition [14] [%],inhibition [15] [%],inhibition [16] [%],inhibition [17] [%],inhibition [18] [%],inhibition [19] [%],inhibition [20] [%]
N#Cc1c(NC(=O)c2cccc3ccccc23)sc2c1CCCC2,1.27,3.76,0.45,1.09,1.34,1.65,2.42,1.14,2.66,3.83,5.58,1.58,2.23,3.56,1.18,6.1,1.08,2.77,1.29,–
NC(=O)c1ccc(-c2nc(-c3ccccn3)c(-c3ccc4c(c3)OCO4)[nH]2)cc1,1.4,1.94,3.63,1.68,8.98,1.19,4.38,2.69,2.55,0.83,2.23,0.4,-0.32,-0.03,0.53,1.06,0.53,0.23,1.86,1.15
COc1cccc(-n2ncc3c(N/N=C/c4cccc(F)c4)ncnc32)c1,3.07,1.3,2.87,-1.45,0.6,-0.55,0.75,2.52,5.15,4.7,6.48,3.92,2.83,13.7,2.69,20.5,0.51,1.96,1.19,–
CN1CCC(C(=O)Nc2n[nH]c3nnc(-c4ccccc4)cc23)CC1,1.86,3.01,6.62,4.36,3.52,2.89,5.04,5.95,5.95,4.12,5.01,1.18,1.14,4.22,2.62,6.52,0.42,1.89,3.75,3.89
